The results in this text go back to PubChem BioAssay AID540333 (Southern Research Specialized Biocontainment Screening …, 2011).

About 320 (3.2%) of roughly 10,000 compounds were called active. No stated cut-off is given here; in the data, active means CPE inhibition mostly above about 9.1% (no sharp cut-off); inactive means mostly below about 7.2%. Only a selection was taken, and actives are over-represented in it overall.

This test is described as follows: Dengue virus cytopathic effect inhibitors, cell-based, CPE readout, HTS (AID 540333). The note with it: Dengue virus CPE inhibition in host cells, at 20 µM; hits give high values.
Turning to `Cc1ccc(-c2nn(-c3ccccc3)cc2C(=O)OCC(=O)Nc2ncc(Cl)cc2Cl)cc1`, the CPE inhibition is 0.085% (inactive).
Regarding `CCSc1nnc(CNC(=O)C23CC4CC(CC(C4)C2)C3)n1C1CCCCC1`, the CPE inhibition was 5.44% (inactive).
In the case of `CC1c2ccccc2SC(CCCN(C)C)c2ccccc21` (stereo unspecified), the CPE inhibition result is “inactive”.
Turning to `COc1cccc(SCc2noc(C(=O)NCCN(C)C)c2C(=O)NCCN(C)C)c1`, the CPE inhibition was 0.54% (inactive).
Turning to `Cc1ccc(NC(=O)OCCN2CCN(S(=O)(=O)c3ccc(C)cc3)CCC2=O)cc1`, the CPE inhibition is 0.55% (inactive).
Then `CCN(CC)S(=O)(=O)c1ccc(NS(=O)(=O)c2ccc(O)c([N+](=O)[O-])c2)cc1`, with 0.085% (inactive); and `Cc1cccc(-n2c(C)cc(/C=C3\C(=N)N4N=C(CC(C)C)SC4=NC3=O)c2C)c1`, with 0.575% (inactive).
Turning to `COc1ccc(C2CC(=O)C3=C(C2)Nc2ccccc2NC3c2coc3ccccc3c2=O)cc1OC` (stereo unspecified), the CPE inhibition was 51.7% (active).
In the case of `CC1CCC(=NNc2ccc(C(F)(F)F)cc2[N+](=O)[O-])CC1` (stereo unspecified), the CPE inhibition is 0.085% (inactive).
With `CC(Sc1nc(-c2ccccc2)cc(C(F)(F)F)n1)C(=O)Nc1ccc2c(c1)OCO2` (stereo unspecified), the CPE inhibition was 3% (inactive).
As to `COc1cc(C)c(S(=O)(=O)N2CCN=C2c2ccccc2)cc1C`, the CPE inhibition result was “inactive”.
For the molecule `Cc1ccc(N=Nc2ccc(O)c3ncccc23)cc1`, the CPE inhibition is 0.345% (inactive).
With `O=C(NC(=S)N1CCN(c2ccc([N+](=O)[O-])cc2)CC1)c1ccccc1F`, the CPE inhibition is 1.42% (inactive).
Then `COc1ccc(CN2C[C@H](Cc3ccccc3)[C@@H](CC(=O)Nc3ccccc3)C2=O)cc1`, with 13.5% (active); and `COc1ccc(C(=O)OC(C)C(=O)Nc2cc(C(F)(F)F)ccc2Cl)c(OC)c1OC` (stereo unspecified), with 2.02% (inactive).
Regarding `S=C(NCCc1ccccc1)NC1CC1`, the CPE inhibition result is “inactive”.
The result for `CCCCCCCNC(=O)C1(CC2CC(c3ccccc3)=NO2)CCN(C(=O)OC(C)(C)C)CC1` (stereo unspecified) reads 14.1% (active).
Regarding `COc1ccc(C(=O)NCc2nnc(SCC(=O)N3CCc4ccccc43)n2Cc2ccccc2)cc1`, the CPE inhibition entry was “inactive”.
In the case of `Fc1ccccc1NC(=S)NCc1ccc2c(c1)OCO2`, the CPE inhibition is 0.705% (inactive).
Regarding `CCOC(=O)c1sc(NC(=S)NC(=O)c2ccccc2)c(C(=O)OCC)c1C`, the CPE inhibition was 3.5% (inactive).
Consider `CCOC(=O)c1c(C)[nH]c(C=O)c1Cc1cccc(Cl)c1`, for which the CPE inhibition is 14.8% (active).
Turning to `CCSc1nnc(CNC(=O)C23CC4CC(CC(C4)C2)C3)n1Cc1ccccc1`, the CPE inhibition is 0.79% (inactive).
The result for `Cc1ccc(C)c(NC(=O)COc2cccc3c2CCN(Cc2ccccc2)C3=O)c1` reads 0.435% (inactive).
For `COc1ccc(-n2c(SCc3ccc([N+](=O)[O-])cc3)nnc2-c2ccc(C)cc2)cc1`, the CPE inhibition is 11.5% (inactive).
Regarding `Cc1c(Cl)cccc1NCC(=O)Nc1ccc(Cl)cc1F`, the CPE inhibition is 4.37% (inactive).
Then `CC1(C)CC(=O)C2=C(C1)NC1=C(C(=O)c3ccccc31)C2c1ccc(O)cc1` (stereo unspecified), with 2.13% (inactive); and `CC(=O)Nc1ccc(S(=O)(=O)NCCSCc2cccc(Cl)c2)cc1`, with 1.06% (inactive).
The result for `CCOC(=O)c1c(NC(=O)CN2C(=O)NC3(CCCCC3)C2=O)sc(C)c1-c1ccc(C)cc1` reads 9.96% (inactive).
In the case of `O=C1c2ccccc2S(=O)(=O)c2cc(C(=O)N3CCN(c4ncccn4)CC3)ccc21`, the CPE inhibition was 0.735% (inactive).
Consider `COc1ccccc1NC(=O)c1ccc(NS(=O)(=O)c2ccc(F)c(Cl)c2)cc1`, for which the CPE inhibition entry is “inactive”.
As to `Cc1ccc(Oc2nc3ccccn3c(=O)c2/C=C(\C#N)C(=O)Nc2c(C)n(C)n(-c3ccccc3)c2=O)c(C)c1`, the CPE inhibition is 0.875% (inactive).
In the case of `Cc1ccc(C(O)(C(=O)NNc2ccc3ccccc3n2)c2ccc(C)cc2)cc1`, the CPE inhibition entry was “inactive”.
`COC(=O)C1(CC2CC(c3ccncc3)=NO2)CCN(C(=O)OC(C)(C)C)CC1` (stereo unspecified): the CPE inhibition entry is “inactive”.
With `CCOc1cc(/C=C2\NC(=S)N(c3c(C)n(C)n(-c4ccccc4)c3=O)C2=O)ccc1O`, the CPE inhibition is 0.065% (inactive).
As for `Cc1cccc(-n2c(SCC(=O)Nc3ncc(Cl)cc3Cl)nc3ccccc32)c1`, the CPE inhibition is 13.7% (active).
Consider `C#CCNC(=O)C1=C[C@@H](c2ccc(C(F)(F)F)cc2)C[C@@H](OCc2ccc(CO)cc2)O1`, for which the CPE inhibition is 2.77% (inactive).
The result for `CC(C)[C@H](NS(=O)(=O)c1ccccc1)C(=O)OCC(=O)Nc1ccccc1Sc1ccccc1` reads 24.5% (active).
On to `COCCNC(=S)N/N=C(\C)c1ccccc1OC`, for which the CPE inhibition was 0.125% (inactive).
Regarding `COc1ccc(NC(=O)Nc2cccc([N+](=O)[O-])c2)cc1Cl`, the CPE inhibition was 0.865% (inactive).
For `Cc1ccc(-c2cc(C(=O)N/N=C/c3ccco3)n[nH]2)s1`, the CPE inhibition entry is “inactive”.
As for `COc1cc(OC)cc(-c2c(-c3cccs3)c3cc(-c4cccc5[nH]ccc45)ccc3n2C)c1`, the CPE inhibition is 11.7% (active).
As for `COc1ccc(NS(=O)(=O)c2cccc(NC(=O)CCC(=O)c3ccc(Cl)cc3)c2)cc1`, the CPE inhibition was 17.3% (active).
The result for `c1ccc(-c2c3ccccc3nc3[nH]c4ccccc4c23)cc1` reads 23.8% (active).
The result for `COc1ccc(CC(=O)NNc2ncnc3c2cnn3-c2ccc(C)cc2)cc1OC` reads 2.76% (inactive); that for `CCC(=O)N1N=C(c2ccc(C)o2)CC1c1ccc(Br)cc1` (stereo unspecified), “inactive”; that for `CC(C)C[C@@H](COc1ccccc1)N1CCN(Cc2ccccc2)CCC1=O`, 0.51% (inactive).
With `CC1(c2nnc(Cc3ccccc3)o2)CC(c2ccccc2F)=NO1` (stereo unspecified), the CPE inhibition entry was “inactive”.
As to `Cc1ccccc1NC(=O)C1CCCN1/C=C/C(=O)C(F)(F)F` (stereo unspecified), the CPE inhibition entry was “inactive”.
Take `CC(C)CN(CC(C)C)C(=O)CCCC(=O)N(CC(C)C)CC(C)C`: the CPE inhibition entry was “inactive”.
The result for `COc1ccc([C@H]2CC(=O)C=C(c3cc(C(F)(F)F)cc(C(F)(F)F)c3)C2)cc1` reads “inactive”; that for `O=C(CSc1nnc(CNC(=O)C23CC4CC(CC(C4)C2)C3)n1-c1ccccc1)Nc1ccccc1`, 1.45% (inactive).
Turning to `COC(=O)C1=NN(c2cccc(C)c2)C2C(=O)N(c3ccccc3OC)C(=O)C12` (stereo unspecified), the CPE inhibition is 0.91% (inactive).
Then `O=C([O-])c1ccc(-[n+]2c(-c3ccccc3)cc(-c3ccccc3)cc2-c2ccccc2)cc1`, with 10.2% (active).
As for `CC(=O)c1ccc(NC(=O)c2cc(Cl)sc2Cl)cc1`, the CPE inhibition is 0.185% (inactive).
On to `Cc1ccc2[nH]c(=O)c(CN(Cc3cccs3)C(=S)NCc3ccco3)cc2c1`, for which the CPE inhibition is 5.92% (inactive).
With `COc1ccc2c(c1)OC[C@H]1[C@H]2N2C(=O)CN(Cc3ccc(F)cc3)C(=O)[C@@]2(C)[C@H]1c1ccccc1`, the CPE inhibition is 12.2% (active).
`O=C(CSc1ccc(Cl)cc1)Nc1ccc(-c2nc3ccccc3[nH]2)cc1`: the CPE inhibition is 1% (inactive).
Turning to `Cc1ccc(/C=N/NS(=O)(=O)c2ccc([N+](=O)[O-])cc2)o1`, the CPE inhibition entry is “inactive”.
Then `COc1ccc(/C(O)=C2/C(=O)C(=O)N(CCCN(C)C)C2c2cccc(Cl)c2)cc1OC` (stereo unspecified), with 0.13% (inactive); and `CN(C)c1ccc(N=Nc2ccccc2C(=O)OCC(=O)NCC2CCCCC2)cc1`, with 0.995% (inactive).
Take `O=C(NCc1nnc(SCc2ccccc2)n1-c1ccc(F)cc1)C12CC3CC(CC(C3)C1)C2`: the CPE inhibition is 15.9% (active).
As for `Cc1ccc(NC(=O)COC(=O)c2ccccc2Nc2ccccc2)cc1`, the CPE inhibition was 1.36% (inactive).
As for `CCCCn1c(SCc2nc3ccccc3s2)nc2ccccc2c1=O`, the CPE inhibition entry was “inactive”.
`COc1ccc(N2CCN(CC(=O)Nc3sccc3C#N)CC2)cc1`: the CPE inhibition result was “inactive”.
Then `O=C(CCc1ccccc1)NCCSCc1c(F)cccc1Cl`, with “inactive”.
As for `COc1ccc(S(=O)(=O)N2CCOCC2)cc1NC(=O)c1cc2c(s1)CCCC2`, the CPE inhibition was 0.62% (inactive).
As to `CCC(=O)N/N=C(\C)CC(=O)Nc1ccccc1-c1ccccc1`, the CPE inhibition entry is “inactive”.
Take `O=C(OC(C(=O)Nc1cc(Cl)cc(Cl)c1)c1ccccc1)C1=COCCO1` (stereo unspecified): the CPE inhibition is 32.8% (active).
`COc1ccc2c(c1)[C@H]1[C@H](CO2)[C@H](c2ccccc2)[C@]2(C)C(=O)Nc3cc(OC)c(OC)cc3C(=O)N12`: the CPE inhibition was 2% (inactive).
In the case of `O=C(C[n+]1cc(-c2ccccc2)n2c1CCC2)N1c2ccccc2Sc2ccccc21`, the CPE inhibition is 2.94% (inactive).
Consider `C=CCN1C(=O)S/C(=C/c2ccc(Sc3nc4ccccc4[nH]3)o2)C1=O`, for which the CPE inhibition was 12.1% (active).
As to `CCCCC[C@H]1CN(CCCC)C(=O)[C@@H]1CC(=O)NCc1ccccc1`, the CPE inhibition was 3.67% (inactive).
Regarding `S=C(NCCN1CCOCC1)Nc1ccccc1Cl`, the CPE inhibition entry is “inactive”.
Consider `O=Cc1ccc(OC2OCCOC2Oc2ccc(C=O)cc2)cc1` (stereo unspecified), for which the CPE inhibition is 15.4% (active).
Regarding `O=C(NCC1CCCO1)C(c1cccs1)N(Cc1ccccc1Cl)C(=O)c1ccc(-c2ccccc2)[nH]1` (stereo unspecified), the CPE inhibition is 16.9% (active).
Consider `O=C(Nc1cc(S(=O)(=O)Nc2ccc(Cl)cc2)ccc1N1CCCCC1)c1ccc(F)cc1Cl`, for which the CPE inhibition result is “inactive”.
As for `O=C1COc2cc(ccc2[N+](=O)[O-])Oc2ccc(cc2Cl)C(=O)CCCCO1`, the CPE inhibition entry is “inactive”.
For `CCn1ncc(/C=C/C(=O)C2CC2)c1C`, the CPE inhibition was 2.21% (inactive).
The result for `CC(=O)Nc1sc(C)c(C)c1C(=O)OCC(=O)N(CC(C)C)C1CCS(=O)(=O)C1` (stereo unspecified) reads 1.31% (inactive); that for `Cc1ccc(NC(=O)Cc2ccc(Cl)c(Cl)c2)cc1S(=O)(=O)N(C)C`, 11.7% (active); that for `COc1ccc([C@H]2CC(=O)C=C(c3cccc(OC)c3)C2)cc1`, “inactive”.
Take `O=C(C[n+]1cccc(CNC(=O)c2ccc(OC(F)F)cc2)c1)Nc1cccc(C(F)(F)F)c1`: the CPE inhibition is 0.165% (inactive).
Regarding `O=C(O)CCN1CC2([N+](=O)[O-])C=CC(=O)C([N+](=O)[O-])(C1)C2CC(=O)c1ccccc1` (stereo unspecified), the CPE inhibition was 0.01% (inactive).
On to `CC1C=CCC2C(=O)N(c3ccc(Cl)cc3O)C(=O)C12` (stereo unspecified), for which the CPE inhibition was 28.6% (active).
For the molecule `O=C(/C(=C\c1ccccc1)c1nc2ccccc2[nH]1)c1ccc(Cl)cc1`, the CPE inhibition entry was “inactive”.
Take `CCc1nc(C#N)c(N2CCOCC2)o1`: the CPE inhibition was 0.655% (inactive).
Consider `CCOC(=O)c1cc(-c2ccccc2)sc1NC(=O)CC`, for which the CPE inhibition entry is “inactive”.
As for `COc1cc(/C=N/NC(=O)C2COc3ccccc3O2)cc(OC)c1OC` (stereo unspecified), the CPE inhibition entry is “inactive”.
`COc1cc(/C=C2/C(=O)NN(c3ccc(Cl)cc3)C2=O)ccc1OC(=O)c1ccco1`: the CPE inhibition was 8.14% (active).
As to `Cc1ccccc1N1CCN(C(=S)c2ccc([N+](=O)[O-])cc2)CC1`, the CPE inhibition entry was “inactive”.
As to `COc1cc(NC(=O)COC(=O)/C=C/c2ccc(Cl)cc2Cl)cc(OC)c1`, the CPE inhibition was 8.61% (inactive).
